# Data from the supplement of paper PMC8728848.
# Shown is part of a subset that was picked to be rich in the strongest signals.
# B1: OGAA (protein)
# chain: MVQKESQATLEERESELSSNPAASAGASLEPPAAPAPGEDNPAGAGGAAVAGAAGGARRFLCGVVEGFYGRPWVMEQRKELFRRLQKWELNTYLYAPKDDYKHRMFWREMYSVEEAEQLMTLISAAREYEIEFIYAISPGLDITFSNPKEVSTLKRKLDQVSQFGCRSFALLFADIDHNMCAADKEVFSSFAHAQVSITNEIYQYLGEPETFLFCPTEYCGTFCYPNVSQSPYLRTVGEKLLPGIEVLWTGPKVVSKEIPVESIEEVSKIIKRAPVIWDNIHANDYDQKRLFLGPYKGRSTELIPRLKGVLTNPNCEFEANYVAIHTLATWYKSNMNGVRKDVVMTDSEDSTVSIQIKLENEGSDEDIETDVLYSPQMALKLALTEWLQEFGVPHQY
# What was measured:
# Assay in all cases: glycan array binding signal (z-score within array); higher = stronger binding
# Details in all cases: glycan notation: IUPAC condensed, linker removed
# [1] = biological target: Fuc(a1-2)Gal(b1-3)GlcNAc(b1-2)Man(a1-3)[Fuc(a1-2)Gal(b1-3)GlcNAc(b1-2)Man(a1-6)]Man(b1-4)GlcNAc(b1-4)[Fuc(a1-6)]GlcNAc
# Outline: (§1)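 The Consortium for Functional Glycomics database supplied 3228 glycan arrays, of which those lacking an available protein sequence were dropped. The binding signal, a within-array Z-score, was averaged across arrays of the same protein sequence and across linkers. Negative scores can be read as non-binding.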
# [2] = biological target: Fuc(a1-2)Gal(b1-3)[Fuc(a1-4)]GlcNAc
# Outline: as §1
# [3] = biological target: Fuc(a1-2)Gal(b1-3)[Fuc(a1-4)]GlcNAc(b1-2)Man(a1-3)[Fuc(a1-2)Gal(b1-3)[Fuc(a1-4)]GlcNAc(b1-2)Man(a1-3)]Man(b1-4)GlcNAc(b1-4)GlcNAc
# Outline: as §1
# [4] = biological target: Fuc(a1-2)Gal(b1-3)[Fuc(a1-4)]GlcNAc(b1-2)Man(a1-3)[Fuc(a1-2)Gal(b1-3)[Fuc(a1-4)]GlcNAc(b1-2)Man(a1-6)]Man(b1-4)GlcNAc(b1-4)[Fuc(a1-6)]GlcNAc(b1-4)[Fuc(a1-6)]GlcNAc
# Outline: as §1
# [5] = biological target: Fuc(a1-2)Gal(b1-4)GlcNAc(b1-2)Man(a1-3)[Fuc(a1-2)Gal(b1-4)GlcNAc(b1-2)Man(a1-6)]Man(b1-4)GlcNAc(b1-4)[Fuc(a1-6)]GlcNAc
# Outline: as §1
# [6] = biological target: Fuc(a1-2)Gal(b1-4)GlcNAc(b1-3)Gal(b1-4)GlcNAc(b1-2)Man(a1-3)[Fuc(a1-2)Gal(b1-4)GlcNAc(b1-3)Gal(b1-4)GlcNAc(b1-2)Man(a1-6)]Man(b1-4)GlcNAc(b1-4)GlcNAc
# Outline: as §1
# [7] = biological target: Fuc(a1-2)Gal(b1-4)[Fuc(a1-3)]GlcNAc
# Outline: as §1
# [8] = biological target: Fuc(a1-2)Gal3S(b1-4)GlcNAc
# Outline: as §1
# [9] = biological target: Fuc(a1-2)Gal6S(b1-3)GlcNAc6S
# Outline: as §1
# [10] = biological target: Fuc(a1-2)Gal6S(b1-4)Glc6S
# Outline: as §1
# [11] = biological target: Fuc(a1-2)[GalNAc(a1-3)]Gal(b1-3)GalNAc(a1-3)[Fuc(a1-2)]Gal(b1-4)GlcNAc
# Outline: as §1
# [12] = biological target: Fuc(a1-2)[GalNAc(a1-3)]Gal(b1-3)GalNAc(b1-3)Gal(a1-4)Gal(b1-4)Glc
# Outline: as §1
# [13] = biological target: Fuc(a1-3)[Gal(b1-4)]GlcNAc(b1-6)GalNAc
# Outline: as §1
# [14] = biological target: Fuc(a1-3)[Gal(b1-4)]GlcNAc6S
# Outline: as §1
# [15] = biological target: Gal(a1-2)Gal
# Outline: as §1
# [16] = biological target: Gal(a1-3)Gal(b1-3)GlcNAc(b1-2)Man(a1-3)[Gal(a1-3)Gal(b1-3)GlcNAc(b1-2)Man(a1-6)]Man(b1-4)GlcNAc(b1-4)GlcNAc
# Outline: as §1
# [17] = biological target: Gal(a1-3)Gal(b1-3)GlcNAc(b1-6)GalNAc
# Outline: as §1
# [18] = biological target: Gal(a1-3)Gal(b1-4)[Fuc(a1-3)]GlcNAc(b1-2)Man(a1-3)[Gal(a1-3)Gal(b1-4)[Fuc(a1-3)]GlcNAc(b1-2)Man(a1-6)]Man(b1-4)GlcNAc(b1-4)GlcNAc
# Outline: as §1
# [19] = biological target: Gal(a1-4)Gal(b1-3)GlcNAc(b1-2)Man(a1-3)[Gal(a1-4)Gal(b1-3)GlcNAc(b1-2)Man(a1-6)]Man(b1-4)GlcNAc(b1-4)GlcNAc
# Outline: as §1
# [20] = biological target: Gal(a1-4)Gal(b1-4)GlcNAc(b1-3)Gal(b1-4)Glc
# Outline: as §1
# [21] = biological target: Gal(b1-3)[Fuc(a1-4)]GlcNAc(b1-2)Man(a1-3)[Gal(b1-3)[Fuc(a1-4)]GlcNAc(b1-2)Man(a1-6)]Man(b1-4)GlcNAc(b1-4)[Fuc(a1-6)]GlcNAc
# Outline: as §1
# [22] = biological target: Gal(b1-3)[Neu5Ac(b2-6)]GalNAc
# Outline: as §1
# [23] = biological target: Gal(b1-4)GlcNAc(b1-2)Man(a1-3)[Gal(b1-4)GlcNAc(b1-2)Man(a1-6)][GlcNAc(b1-4)]Man(b1-4)GlcNAc(b1-4)[Fuc(a1-6)]GlcNAc
# Outline: as §1
# [24] = biological target: Gal(b1-4)GlcNAc(b1-2)[Gal(b1-4)GlcNAc(b1-6)]Man(a1-6)[Gal(b1-4)GlcNAc(b1-2)Man(a1-3)]Man(b1-4)GlcNAc(b1-4)GlcNAc
# Outline: as §1
# [25] = biological target: Gal(b1-4)GlcNAc(b1-3)Gal(b1-3)GalNAc
# Outline: as §1
binder,measurement,setting,value
B1,glycan array binding signal (z-score),[1],0.026
same,glycan array binding signal (z-score),[2],-0.076
same,glycan array binding signal (z-score),[3],0.285
same,glycan array binding signal (z-score),[4],0.251
same,glycan array binding signal (z-score),[5],0.206
same,glycan array binding signal (z-score),[6],0.006
same,glycan array binding signal (z-score),[7],-0.07
same,glycan array binding signal (z-score),[8],-0.06
same,glycan array binding signal (z-score),[9],1.74
same,glycan array binding signal (z-score),[10],0.205
same,glycan array binding signal (z-score),[11],22.9
same,glycan array binding signal (z-score),[12],8.04
same,glycan array binding signal (z-score),[13],0.242
same,glycan array binding signal (z-score),[14],-0.107
same,glycan array binding signal (z-score),[15],0.002
same,glycan array binding signal (z-score),[16],0.031
same,glycan array binding signal (z-score),[17],-0.107
same,glycan array binding signal (z-score),[18],0.644
same,glycan array binding signal (z-score),[19],-0.007
same,glycan array binding signal (z-score),[20],-0.098
same,glycan array binding signal (z-score),[21],0.357
same,glycan array binding signal (z-score),[22],-0.096
same,glycan array binding signal (z-score),[23],-0.009
same,glycan array binding signal (z-score),[24],-0.08
same,glycan array binding signal (z-score),[25],-0.11
